From PubChem BioAssay (NCATS)
Where “and” joins values, the source holds several entries; their conditions need not be identical. Equal values may be shown once. Results filed as inconclusive are left out. Calls of active or inactive are those of the source. The call rests on the fitted dose curve; in most records, active means well fitted curve in the direction sought with a large enough effect; inconclusive means small, poorly fitted or top-dose-only effect, or another doubt; inactive means no such curve, though single readings can be large; an effect the other way counts as inactive or inconclusive.

Experiments:
[1] = Viability qHTS for spleen associated tyrosine kinase inhibitor (SYKi) naive MV4-11 cells (AID 1963823); further: nearly all actives have a fitted effect of over 40% in size
Procedure, shortened: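 Seeding of 500 SYKi-naive MV4-11 cells per well onto pre-dispensed compounds preceded a 72 hr incubation at 37 C. Luminescent CellTiter-Glo signal, read after 10 min at room temperature, reflected viable cells.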

[2] = Viability qHTS for spleen associated tyrosine kinase inhibitor (SYKi) drug resistant MV4-11 cells (AID 1963824); further: nearly all actives have a fitted effect of over 35% in size
Procedure, shortened: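 SYK-inhibitor-resistant MV4-11 AML cells were seeded at 500 per well onto compound and cultured 72 hours (37 °C, 5% CO2). CellTiter-Glo was then added, and after 10 min at room temperature, luminescence gave viability.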

[3] = Cellular viability qHTS for adrenocortical cancer (ACC) cell line SW-13 (AID 1963989); conditions: SW-13 ACC cells viability, CellTiter-Glo, 48 h; activity (max response): hits give low values; further: nearly all actives have a fitted effect of over 65% in size;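 on activity (max response): cells grown in serum-free medium with ITS supplement; on the % scale 0 is the no-effect control and ±100 the full control effect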
Procedure, shortened: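 IC50 and maximal-response values come from four-parameter logistic fits of titration data. SW-13 cells in serum-free medium received compounds (up to 46 uM final) for 48 h before CellTiter-Glo luminescence.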

[4] = Quantitative highthroughput screen to assess conditional lethalithy of SEM cells grown in Human Plasma-Like Medium with dialyzed fetal bovine serum (HPLM+ds) (AID 1963882); further: nearly all actives have a fitted effect of over 35% in size; on Viability: series mostly up to about 46 µM
Procedure, shortened: (§1)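 Each medium arm—HPLM with 10% dialyzed FBS, or RPMI1640 with 5 mM glucose and 10% untreated or dialyzed FBS—was screened against an 11-point, 3-fold compound titration for 48 h at 37 °C, with CellTiter-Glo luminescence as endpoint.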

[5] = Quantitative highthroughput screen to assess conditional lethalithy of SEM cells grown in RPMI1640 with dialyzed fetal bovine serum (RPMI+ds) (AID 1963884); further: nearly all actives have a fitted effect of over 35% in size;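 on Viability: series mostly up to about 46 µM; 100% = DMSO control wells and 0% = empty wells without cells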
Procedure, shortened: as §1

[6] = Quantitative highthroughput screen to assess conditional lethalithy of SEM cells grown in RPMI1640 with unreated serum (RPMI+s) (AID 1963883); further: nearly all actives have a fitted effect of over 35% in size;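 on Viability: 100% = DMSO wells and 0% = empty wells without cells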
Procedure, shortened: as §1

[7] = Cellular viability qHTS for adrenocortical cancer (ACC) cell line NCI-H295R (AID 1963990); further: nearly all actives have a fitted effect of over 60% in size
Procedure, shortened: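 Adrenocortical carcinoma cells, suspended at 300 000 cells/mL in serum-free DMEM plus ITS, rested overnight before pin transfer of compound. After two days' incubation, ATP-dependent luminescence was recorded and curve-fitted.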
Potency means the concentration at half of the fitted maximal effect.

CCN(CCCOc1ccc2c(Nc3cc(CC(=O)Nc4cccc(F)c4)[nH]n3)ncnc2c1)CCOP(=O)(O)O
active: Potency [1] 23.1 nM and 186 nM | Potency [2] 58 nM and 372 nM
inactive: activity (max response) [3] -30.5%

NC(=NCc1ccccc1)NC(=O)c1nc(Cl)c(N)nc1N
active: Potency [1] 3.32 µM | Potency [2] 5.25 µM | Potency [5] 14.8 µM
inactive: Potency [4]

Oc1ccc(C2CCN(c3ccnc4ccccc34)CC2)cc1O
inactive: Potency [7]
active: Potency [1] 2.09 µM | Potency [2] 1.86 µM | Potency [6] 11.8 µM

CN(C[C@@H]1COCCO1)S(=O)(=O)Nc1ccc2ccc3ncc(-c4cnn(C)c4)cc3c(=O)c2c1
active: Potency [1] 0.296 µM | Potency [2] 0.461 µM | Potency [6] 0.418 µM | Potency [5] 0.662 µM

O=C(O)c1cn(C2CC2)c2cc(N3CCNCC3)c(F)cc2c1=O
inactive: Potency [1] | Potency [2] | activity (max response) [3] -3.87% and 6.05% | Potency [7]
active: Potency [4] 16.6 µM | Potency [5] 3.72 µM

Cn1c(=O)c2c(ncn2CCO)n(C)c1=O
inactive: Potency [1] | Potency [2] | activity (max response) [3] -10.8%

Cc1cc(O)c(-c2ccc([C@@H](C)CN(C)C)cc2)c2c1[nH]c(=O)c1sccc12
active: Potency [1] 0.0184 µM | Potency [2] 0.0092 µM | Potency [3] 0.0891 µM

COc1cc2c(Oc3ccc4[nH]c(C)cc4c3F)ncnc2cc1OCCCN1CCCC1
active: Potency [1] 13 µM and 3.32 µM | Potency [2] 5.8 µM and 2.63 µM | Potency [6] 4.18 µM | Potency [5] 5.26 µM | Potency [3] 25.1 µM | Potency [7] 22.4 µM

C=CC(=O)N1CCC(CNc2ncnc(N)c2-c2ccc(Oc3ccccc3)cc2)CC1
inactive: activity (max response) [3] -22.9%
active: Potency [1] 5.9 µM | Potency [2] 8.33 µM

CCC(=O)NC[C@H](Cc1ccc(OCCc2nc(-c3ccccc3)oc2C)cc1)N/C(C)=C\C(=O)c1ccc(C(F)(F)F)cc1
active: Potency [1] 16.6 µM | Potency [2] 11.8 µM
inactive: activity (max response) [3] -7.93%

CCCCC(CC)COC(=O)/C=C/c1ccc(OC)cc1 (stereo not drawn)
inactive: Potency [1] | Potency [2] | activity (max response) [3] 1.77%

CN1CCCC(n2nc(Cc3ccc(Cl)cc3)c3ccccc3c2=O)CC1 (stereo not drawn)
inactive: Potency [6] | Potency [5]
active: Potency [1] 10.6 µM | Potency [2] 26.6 µM | Potency [7] 18.4 µM

Nc1ncnc2c1c(-c1cccc(OCc3ccccc3)c1)cn2C1CC(CN2CCCC2)C1 (stereo not drawn)
active: Potency [1] 0.517 µM | Potency [2] 1.3 µM | Potency [3] 25.1 µM

CCCS(=O)(=O)Nc1ccc(F)c(C(=O)c2c[nH]c3ncc(Cl)cc23)c1F
active: Potency [1] 11.6 µM | Potency [2] 11.8 µM | Potency [4] 9.35 µM | Potency [5] 13.2 µM

CC(=O)Nc1nc(C)c(-c2ccc(Cl)c(S(=O)(=O)NCCO)c2)s1
active: Potency [1] 0.82 µM | Potency [2] 0.92 µM | Potency [4] 4.18 µM | Potency [6] 2.64 µM | Potency [5] 1.66 µM | Potency [3] 17.8 µM | Potency [7] 25.1 µM

CCn1c(N)c(C(=O)NC)c(=O)c2ccc(C#CC(C)(O)COC)nc21 (stereo not drawn)
inactive: activity (max response) [3] 12.5%
active: Potency [1] 4.17 µM | Potency [2] 4.11 µM

C=CC(=O)Nc1cccc(Sc2nc(Nc3ccc(N4CCN(C)CC4)cc3)ncc2Cl)c1
active: Potency [1] 580 nM and 590 nM | Potency [2] 580 nM and 742 nM | Potency [4] 23.5 µM | Potency [5] 16.6 µM | Potency [3] 2 µM | Potency [7] 3.16 µM

CCN(CC)CCCCNc1ncc2cc(-c3cc(OC)cc(OC)c3)c(NC(=O)NC(C)(C)C)nc2n1
active: Potency [1] 5.8 µM and 8.33 µM | Potency [2] 5.8 µM and 9.34 µM | Potency [4] 14.8 µM | Potency [6] 16.6 µM | Potency [3] 28.2 µM | Potency [7] 25.1 µM

Cc1c(NC(=O)OC[C@@H]2COCCN2)cn2ncnc(Nc3ccc4c(cnn4Cc4cccc(F)c4)c3)c12
active: Potency [1] 10.3 µM and 13.2 µM | Potency [2] 8.2 µM and 11.8 µM | Potency [4] 9.35 µM | Potency [6] 9.35 µM | Potency [5] 10.5 µM | Potency [3] 15.8 µM | Potency [7] 31.6 µM

CCC1C(=O)OCC1Cc1cncn1C (stereo not drawn)
inactive: Potency [1] | Potency [2] | activity (max response) [3] 6.41%

CCCNC(=O)[C@H]1O[C@@H]1C(=O)N[C@H](C(=O)N1CCC[C@H]1C(=O)OC)C(C)CC (stereo partly drawn)
active: Potency [1] 1.66 µM | Potency [2] 0.934 µM | Potency [3] 10 µM

O=C1NC(=O)/C(=C/c2ccc3nccc(-c4ccncc4)c3c2)S1
active: Potency [1] 461 nM and 372 nM | Potency [2] 820 nM and 525 nM | Potency [3] 1 µM

CCN(CC)CCOC(=O)C1(C2CCCCC2)CCCCC1
inactive: Potency [1] | Potency [2] | activity (max response) [3] -12.2%

CN(C)CCN1C(=O)c2cccc3cc(NC(N)=O)cc(c23)C1=O
active: Potency [1] 4.17 µM | Potency [2] 4.17 µM | Potency [3] 17.8 µM

CCC(=O)O[C@H]1[C@H](O[C@@H]2[C@@H](C)[C@H](O[C@H]3C[C@@](C)(OC)[C@@H](O)[C@H](C)O3)[C@@H](C)C(=O)O[C@H](CC)[C@@](C)(O)[C@H](O)[C@@H](C)C(=O)[C@H](C)C[C@@]2(C)O)O[C@H](C)C[C@@H]1N(C)C
inactive: Potency [1] | Potency [2] | activity (max response) [3] 0.809%

C=CC(=O)Nc1cccc(Oc2nc(Nc3ccc(N4CCN(C)CC4)cc3)nc3ccsc23)c1
active: Potency [1] 2.63 µM | Potency [2] 3.32 µM | Potency [3] 3.16 µM

CC[C@H](CC[C@@H](C)[C@H]1CC[C@H]2[C@@H]3CC=C4C[C@@H](O)CC[C@]4(C)[C@H]3CC[C@]12C)C(C)C
inactive: Potency [1] | Potency [2] | activity (max response) [3] -11%

COc1cc(N2CCN(C(C)=O)CC2)ccc1Nc1ncc(Cl)c(Nc2ccc(N3CCN(C(C)=O)CC3)cc2OC)n1
active: Potency [1] 291 nM and 372 nM | Potency [2] 366 nM and 1.05 µM | Potency [3] 25.1 µM

NNc1nnc(NN)c2ccccc12
inactive: Potency [1] | Potency [2] | activity (max response) [3] -8.18%
